HepG2 viability = qHTS for Inhibitors of TGF-b: Cytotox Counterscreen; AID 588856, 2011; Potency, µM (doses to about 46.1 µM), for inactives: top-dose activity change, negative = cytotoxicity, usual class: cytotoxic; HepG2 CAGA-GFP viability, ATP luminescence, 18 h; 0.76% of 410,000 active; note: potency is the fitted concentration of half-maximal effect
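HepG2 CAGA-GFP cells (1000/well, DMEM with 1% FBS) received compound, then TGF-beta at 500 pg/mL final, and were incubated 18 hours at 37 degrees C. Viability was read by CellTiter-Glo luminescence. Media-only wells were set as complete cell-killing and DMSO as no toxicity.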
IL-1B inflam inh = qHTS for Inhibitors of Inflammasome Signaling: IL-1-beta AlphaLISA Primary Screen | activity change, % at 57.5 µM | 4.7% of 360,000 active | THP-1 LPS/ATP IL-1B secretion, AlphaLISA, 16 h; active compounds read low; in the data active = activity change below about -50%; inconclusive = mostly about -30% to -49%; note: % is set by controls: 0 for no effect and ±100 for the full control effect
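THP-1 cells pretreated 1 hr with compounds (up to 57.5 uM final), then stimulated with LPS (250 ng/mL final) plus ATP (1.25 mM final); secreted IL-1B measured by AlphaLISA after 16 hr, decreased signal indicating inhibition.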
DT40 TDP1 CPT = qHTS for Inhibitors of human tyrosyl-DNA phosphodiesterase 1 (TDP1): qHTS in cells in presence of CPT; chicken DT40 Tdp1-/-;hTDP1 cells + 20 nM CPT, ATP luminescence, 48 h; 12% of 420,000 active; AID 686979, 2013; Potency, µM (top dose mostly 46.2 µM), inactives show top-dose activity change, negative = growth inhibition, actives largely listed as inhibitors; note: potency is the fitted concentration of half-maximal effect; % is set by controls: 0 for no effect and ±100 for the full control effect; nearly all actives have a fitted effect of over 55% in size
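Chicken DT40 Tdp1-/- cells stably complemented with human TDP1 were seeded at 400 cells/well in medium containing 20 nM camptothecin, exposed to pin-transferred compounds, and grown at 37 °C for at least 48 hr. Viability was read as ATP luminescence.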
TGFb inhibitor = qHTS for Inhibitors of TGF-b; 1.2% of 410,000 active; Potency, µM (top dose mostly 46.1 µM), inactives show at the top dose activity, negative = inhibition, hits mostly inhibitors; HepG2 CAGA-GFP TGF-b/SMAD3 reporter, GFP fluorescence, 18 h; TGF-beta stimulated, 500 pg/mL final; note: potency is the fitted concentration of half-maximal effect; % is set by controls: 0 for no effect and ±100 for the full control effect; nearly all actives have a fitted effect of over 65% in size
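Cell-based qHTS in HEPG2 carrying a CAGA-GFP Smad reporter; compounds added before 500 pg/mL final TGF-beta, 18 h incubation at 37 degrees C, GFP fluorescence quantified per cell by imaging cytometry.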
DT40 TDP1 no CPT = qHTS for Inhibitors of human tyrosyl-DNA phosphodiesterase 1 (TDP1): qHTS in cells in absence of CPT; 15% of 420,000 active; Potency, µM (series often up to 46.2 µM), without a hit: top-dose activity change, negative = growth inhibition, usual class: inhibitors; AID 686978, 2013; DT40 Tdp1-/- hTDP1 cells, no CPT, ATP luminescence, 48 h; note: potency is the fitted concentration of half-maximal effect; % is set by controls: 0 for no effect and ±100 for the full control effect; nearly all actives have a fitted effect of over 55% in size
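Growth of hTDP1-complemented DT40 Tdp1-knockout cells is measured by ATP luminescence after at least 48 hr compound exposure at 37 °C, with DMSO substituting for the 20 nM CPT used in the parallel screen.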
S-ASM inh = Inhibitors of Secretory Acid Sphingomyelinase (S-ASM): qHTS; placental ASM, HMU-PC fluorogenic substrate, 60 min; Potency, µM (highest dose often 57.5 µM), for the others: top-dose activity change, negative = inhibition, hits mostly inhibitors; 0.006% of 340,000 active; note: potency is the fitted concentration of half-maximal effect
Target sequence (P17405 47-631 limits assumed): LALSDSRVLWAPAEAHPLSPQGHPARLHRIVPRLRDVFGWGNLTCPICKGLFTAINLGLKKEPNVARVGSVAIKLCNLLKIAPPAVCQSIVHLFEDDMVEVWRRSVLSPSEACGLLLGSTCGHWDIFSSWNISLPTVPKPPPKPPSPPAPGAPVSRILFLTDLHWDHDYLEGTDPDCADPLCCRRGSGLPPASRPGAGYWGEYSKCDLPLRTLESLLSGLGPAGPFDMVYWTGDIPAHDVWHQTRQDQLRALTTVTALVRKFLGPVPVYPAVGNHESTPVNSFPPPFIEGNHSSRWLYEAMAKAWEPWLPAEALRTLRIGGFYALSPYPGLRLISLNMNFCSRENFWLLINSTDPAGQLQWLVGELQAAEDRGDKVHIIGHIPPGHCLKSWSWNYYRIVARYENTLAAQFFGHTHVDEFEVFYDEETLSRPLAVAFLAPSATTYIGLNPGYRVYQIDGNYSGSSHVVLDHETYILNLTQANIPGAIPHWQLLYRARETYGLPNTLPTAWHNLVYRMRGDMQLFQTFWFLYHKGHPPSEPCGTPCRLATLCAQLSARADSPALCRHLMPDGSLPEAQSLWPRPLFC
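Fluorescence read-out (Ex 386 nm, Em 447 nm) after stopping the reaction at pH 10. Enzyme: ASM from human placenta; substrate HMU-PC0, 9 uM final; 60 min, 37 °C. Compound preincubation 10 min, ambient temperature.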
Numbers without * were called inactive; i = inactive; ? = inconclusive; / = no result shown. Hits are enriched below; roughly 19% of the tested compounds scored in any of these assays. Unless noted, calls come from the whole dose curve; as a rule, active = well fitted curve in the direction sought with a large enough effect; inconclusive = small, poorly fitted or top-dose-only effect, or another doubt; inactive = no such curve, though single readings can be large; an effect the other way counts as inactive or inconclusive.

SMILES	HepG2 viability	IL-1B inflam inh	DT40 TDP1 CPT	TGFb inhibitor	DT40 TDP1 no CPT	S-ASM inh
CCNc1nc2cccnc2s1	10.2%	14.4	-18.3%	11.0%	-5.2%	4.2%
CCOC(=O)N1CCc2c(sc3c2c(=O)n(-c2ccc(CC)cc2)c(=O)n3CC(=O)NCC2CCCO2)C1 (stereo unspecified)	-4.6%	49.8	4.61µM*	-6.0%	1.3µM*	-6.6%
CCCN1CCN(CCCNC(=O)c2ccc3c(c2)sc2nc(-c4ccc(C)cc4)cn23)CC1	-64.2%	/	1.3µM*	?	1.16µM*	/
CC(C)[C@H](NC(=O)c1c(F)cccc1F)C(=O)N1CCN(c2ccc(F)cc2)CC1	-12.0%	-9.8	?	-8.9%	20.6µM*	2.4%
COCCNC(=O)c1ccc2c(c1)ncn2-c1cccc(C)c1	-4.1%	-11.4	16.4µM*	-16.1%	?	-1.4%
CC1C(=O)N(Cc2cn(CCC3OCCO3)nn2)CCS(=O)(=O)N1Cc1ccc(-c2ccc(F)cc2)cc1 (stereo unspecified)	-31.7%	17.2	?	?	?	/
CCOC(=O)c1ccc(COC(=O)c2ccc3c(c2)-c2ccccc2C3=O)cc1	-26.5%	41.7	-9.9%	-6.4%	?	-3.0%
C=CCN(C(=O)c1ccccc1)c1ccc(OC)cc1	-0.5%	3.1	12.6µM*	-1.3%	22.4µM*	-2.1%
Cc1cc(OC(=O)c2cccc([N+](=O)[O-])c2)c(C)cc1CN1CCOCC1	-7.2%	-11.8	5.3%	2.4%	-15.4%	-0.4%
S=c1[nH]ncn1/N=C/c1ccc(Br)cc1	3.7%	-20.9	?	14.6%	-28.5%	-3.3%
O=[N+]([O-])c1ccc(S(=O)(=O)NCCS(=O)(=O)N2CCN(c3ccccc3)CC2)cc1	-49.4%	36.9	?	-16.4%	16.4µM*	-1.4%
CCc1cccc(CC)c1NC(=S)NCCc1ccc(O)c(O)c1	-29.5%	?	23.1µM*	?	?	1.2%
Cc1nc2c(C)cccc2cc1C(=O)N/N=C/c1ccc(C(=O)O)cc1	4.8%	21.6	?	-3.0%	?	2.8%
O=c1[nH]ccc2c(O)cccc12	1.8%	37.5	?	20.6%	20.6µM*	61.3%
COc1cc(/C=C(\C#N)c2nc3ccc(C)cc3[nH]2)c([N+](=O)[O-])cc1OC	-12.9%	-89.1*	-28.2%	25.8%	?	-14.7%
CCN(CC)S(=O)(=O)c1ccc(C(=O)NCC2(N3CCOCC3)CCCCC2)cc1	-12.8%	0.0	?	-1.4%	?	-0.1%
COc1ccc(CCNC(=O)c2cccs2)cc1OC	3.5%	-5.9	-7.5%	1.1%	1.6%	3.4%
O=C(N/C(=C/c1cccc(Br)c1)C(=O)N1CCCCC1)c1ccco1	-10.7%	?	?	-1.3%	?	/
COc1ccc(N2CCN(C(=O)C(=O)c3cn(CC(=O)N4CCCCCC4)c4ccccc34)CC2)cc1	-3.2%	i	?	?	?	0.3%
N/C(=N\OC(=O)c1cccc(Cn2cc(C(F)(F)F)ccc2=O)c1)c1ccc(Cl)cc1	-20.3%	?	?	-5.7%	20.6µM*	-7.8%
CN(C(=O)NC1CC(=O)N(c2ccc3c(c2)OCCO3)C1)c1ccccc1 (stereo unspecified)	-2.4%	-2.4	22.3%	15.5%	-5.1%	1.0%
CC(C)C(=O)Nc1nnc(-c2ccccc2)o1	1.6%	4.9	-17.0%	-8.4%	-19.8%	2.8%
COc1ccc(S(=O)(=O)NCCOc2ccccc2)cc1-n1cnnn1	-20.4%	-50.2*	-5.2%	16.1%	-15.9%	-1.1%
CCOC(=O)c1ccccc1Nc1cn(C(C)=O)c2ccccc12	-21.5%	25.0	3.66µM*	-15.5%	4.61µM*	-0.4%
COc1cc(-c2cc(C(=O)NCc3ccc(S(N)(=O)=O)cc3)c3ccccc3n2)cc(OC)c1OC	-3.2%	-61.8*	?	-2.9%	?	-2.8%
SMILES	HepG2 viability	IL-1B inflam inh	DT40 TDP1 CPT	TGFb inhibitor	DT40 TDP1 no CPT	S-ASM inh
COc1ccc(Cc2c(-c3ccc(OC)c(OC)c3)nc3c(C)cc(Br)cn23)c(C)c1	-29.9%	-14.5	1.16µM*	-20.7%	1.46µM*	/
COc1ccc(C2=NOC(Cn3nc(C(=O)NCC4CC4)cc3-c3ccccc3)C2)cc1 (stereo unspecified)	-18.1%	5.1	20.6µM*	-18.3%	?	-12.6%
COc1cc(NS(=O)(=O)c2ccc(N/C=C(\C#N)c3nc4cc(Cl)ccc4o3)cc2)nc(OC)n1	-41.1%	144.3	9.2µM*	0.0%	14.6µM*	52.3%
COc1cccc(C(=O)/C=C/Nc2ccc(S(=O)(=O)Nc3ccc(C(C)=O)cc3)cc2)c1	3.1%	0.0	?	-17.7%	16.4µM*	4.6%
CC(Oc1ccc(Cl)cc1)C(=O)NCC1CCCO1 (stereo unspecified)	-10.3%	-7.3	8.0%	-14.2%	-1.7%	-23.7%
CCn1c(COc2ccc3ccccc3c2C)nnc1SCC(=O)Nc1cccc(C(=O)O)c1	-37.7%	-10.8	-6.2%	0.0%	-13.9%	-8.1%
CNC(=O)c1sc(-c2cccs2)nc1C	5.5%	-11.1	15.1%	2.4%	-4.1%	6.8%
CC1=[N+](C)N(c2ccccc2)C(=O)C1N=C/C=C/c1ccccc1 (stereo unspecified)	-17.3%	12.3	-16.2%	-12.0%	-11.1%	5.9%
COc1ccc(CCNC(=O)C2CCCN2C(=O)Nc2ccc(Cl)cc2)cc1OC (stereo unspecified)	-25.1%	0.0	-4.6%	-23.2%	6.7%	0.9%
O=C(COc1ccc2c(c1)oc(=O)c1ccccc12)NC(Cc1ccc(Cl)cc1)C(=O)O (stereo unspecified)	-7.8%	-12.4	-10.9%	-22.7%	-16.9%	?
CCC(NC(=O)c1cc(COc2cncc(Cl)c2)on1)c1ccncc1 (stereo unspecified)	-1.9%	-23.6	?	-11.5%	?	6.9%
CCCNC(=O)C1(C)CCCN(C(=O)Cc2ccc(OC)c(OC)c2)C1 (stereo unspecified)	-13.2%	-0.2	8.8%	?	1.5%	/
COCCN1C(=O)c2[nH]nc(-c3ccccc3O)c2C1c1ccc(OCc2ccccc2)c(OC)c1 (stereo unspecified)	-73.1%	/	?	?	8.2µM*	/

Compound activity from PubChem.
